# Measured values as given in PubChem BioAssay AID743279 (National Center for Advancing Translational Sciences (NCATS), 2014).
# Out of some 360,000 compounds screened, about 17,000 (4.7%) were called active. Roughly 5% stayed inconclusive and do not appear here. No stated cut-off is given here; in the data, active means activity change below about -50%; inconclusive means mostly about -30% to -49%; inactive means weaker than that. For the sample, actives were picked, then their nearest neighbours and some compounds at random.
# Assay: qHTS for Inhibitors of Inflammasome Signaling: IL-1-beta AlphaLISA Primary Screen
# Details: THP-1 LPS/ATP IL-1B secretion, 16 h, at 57.5 µM, active compounds read low
# Source text: Inflammasomes are a set of intracellular multi-protein complexes that enable autocatalytic activation of inflammatory caspases and drive the innate immune response to counter harmful agents. […] A qHTS assay, based on AlphaLISA technology, was developed to screen the Molecular Libraries Small Molecule Repository (MLSMR) to look for novel inflammasome inhibitors. The assay detects IL-1B using AlphaLISA anti-IL-1B acceptor and donor beads. A decreased emission signal, indicating reduced IL-1B secretion, is the desired outcome for this assay. NIH Chemical Genomics Center [NCGC] NIH Molecular Libraries Probe Centers Network [MLPCN] MLPCN Grant: MH095513 Assay Provider: Shyam Biswal Ph.D., Johns Hopkins University Immunity. 2012 Jul 27;37(1):85-95. PMID: 22819042 [2] Curr Pharm Des. 2012;18(16):2320-8. PMID: 22390695
# Three microliters containing 3000 THP-1 cells were dispensed into the wells of solid, white, tissue culture treated Greiner 1,536-well plates. Library compounds and positive control, Glyburide, were pin-transferred (23 nL) by a Kalypsys pin-tool equipped with a 1,536-pin array, resulting in final compound concentration ranges of 2.5 nM to 57.5 uM. After 1 hr of cell culture incubation (37 °C, 5% CO2), 1 microL of 1 microg/mL lipopolysaccharide (250 ng/mL, final) and 5 mM ATP (1.25 mM, final) were added to stimulate the cells. After 16 hr of cell culture incubation with the compounds, 1.5 uL of anti-IL-1B acceptor beads (6 ug/mL, final) and biotinylated antibody (0.6 nM, final) were added to the plate, followed by a 1 hr incubation at ambient temperature. To detect the secreted IL-1B, 1.5 uL of AlphaLISA SA-Donor beads (24 ug/mL, final) were added, followed by 30 min of incubation in the dark at ambient temperature. The AlphaLISA signal was read by a PerkinElmer EnVision plate reader with an ultrasensitive luminescence detector and 1536 Plate HTS AlphaScreen aperture (excitation of 680nm and emission of 615nm).
# On the % scale 0 is the no-effect control and ±100 the full control effect.
row,SMILES,activity change
1,O=c1c2ccccc2[nH]c(=S)n1-c1cccc(Cl)c1,25.2% (inactive)
2,CC(Cc1ccccc1)NCCC(c1ccccc1)c1ccccc1 (configuration not stated),-64.4% (active)
3,N#CC1=C(N)Oc2c(c(=O)oc3ccccc23)C1c1ccccc1OC(=O)c1cccs1 (configuration not stated),-86.1% (active)
4,C[C@]12CCC3C(CC[C@H]4C[C@@H](O)CC[C@]34C)C1C[C@@H](O)[C@H]2O (some centres not stated),24.7% (inactive)
5,CCOC(=O)C1SC2(C(F)(F)C(F)F)CC1(O)c1c(c(OC)c3occc3c1OC)O2 (configuration not stated),0% (inactive)
6,C[C@]12CCC3C(CC[C@H]4[C@H](O)[C@H](O)CC[C@]34C)C1CC[C@@H]2O (some centres not stated),38.5% (inactive)
7,COc1ccccc1N=Nc1c(O)[nH]c(=S)[nH]c1=O,56.6% (inactive)
8,CC(C)(C)[C@]1(O)C[C@@H]2OC(=O)C[C@@]23C(=O)O[C@@H]2OC(=O)[C@H](O)[C@]213,-4.02% (inactive)
9,c1cc2c(c(NC3=NCCCS3)c1)CCCC2,-2.25% (inactive)
10,CC1CC=CCC12C(=O)NC(=S)NC2=O (configuration not stated),5.3% (inactive)
11,COC(=O)C1=C(c2ccc(F)cc2OCc2ccccc2)C[C@@H]2CC[C@H]1N2C(=O)NCc1ccc(Cl)cc1,-55.3% (active)
12,CC1=C(C(=O)Nc2ccccc2)SCCO1,19.6% (inactive)
13,COC(=O)C1=C(c2ccccc2)C[C@@H]2CC[C@H]1N2C(=O)N1CCCCC1,-19.1% (inactive)
14,COc1cc(-n2c(=S)[nH]c3ccc(C)cc3c2=O)c(Cl)cc1Cl,71.7% (inactive)
15,COc1ccc(-c2nn(CCC#N)cc2C(=O)O)cc1,10.5% (inactive)
16,O=C(CCC(=O)N1C[C@H]2C[C@@H](C1)c1cccc(=O)n1C2)NCc1ccccc1C(F)(F)F,-1.41% (inactive)
17,Clc1ccc2nc3c(c(-c4ccccc4)c2c1)CNCC3,-57% (active)
18,CN(C)c1ccc(/C=C2\CC3C4CC=C5CC(O)CCC5(C)C4CCC3(C)C2=O)cc1 (configuration not stated),0.523% (inactive)
19,Cc1cc(C=C2C(=O)NC(=O)NC2=O)c(C)n1-c1ccncc1,-12.3% (inactive)
20,c1ccc(C(CN2CCCCC2)c2ccccc2)cc1,-8.96% (inactive)
21,CC(C)c1ccc(OCC(=O)N2CCN(C)CC2)c(Br)c1,9.25% (inactive)
22,O=C(CN1CCCCC1)Nc1ccc(Br)cc1C(=O)c1ccccc1Cl,-8.15% (inactive)
23,O=C1NC(=O)N(c2ccccc2)C(=O)/C1=C/c1ccc([N+](=O)[O-])s1,-11.6% (inactive)

row,SMILES,activity change
1,NCCc1ccc(S(=O)(=O)F)cc1,13% (inactive)
2,CCC/C(=N\O)c1c[nH]c2ccccc12,23.8% (inactive)
3,Cc1ccc(C(C)C)c(OCC(=O)N2CCN(CC(=O)N3CCOCC3)CC2)c1,-9.54% (inactive)
4,OC1/C(=C/c2ccc(C(F)(F)F)cc2)N2CCC1CC2 (configuration not stated),22.5% (inactive)
5,COC(=O)C1=C(c2ccc(F)cc2OCc2ccccc2)C[C@@H]2CC[C@H]1N2C(=O)NCc1ccc(OC)c(OC)c1,-5.32% (inactive)
6,COc1ccc2c(c1)NP(=S)(c1ccccc1)N2 (configuration not stated),-12.5% (inactive)
7,COc1ccc(CNCCc2c[nH]c3ccccc23)cc1OC,-24.9% (inactive)
8,CCOc1ccc(C2SCC(=O)Nc3c2c(C)nn3C2CCOC(C)(C)C2)cc1 (configuration not stated),13.7% (inactive)
9,CCC(=O)c1ccc(OCC(=O)N2CCN(CC(=O)Nc3ccc(C)cc3)CC2)cc1,14.3% (inactive)
10,CCOC(=O)c1cccc(C2=C(CNC(=O)c3ccncc3)[C@H]3CC[C@@H](C2)N3Cc2ccccc2)c1,41.7% (inactive)
11,COC1C(O)C(C)OC(OC2CCC3(C=O)C(CCC4C3CCC3(C)C(C5=CC(=O)OC5)CCC43O)C2)C1O (configuration not stated),-68% (active)
12,O=c1c2ccccc2nc(-c2ccccc2)n1-c1ccccn1,17.2% (inactive)
13,CNP1(NC)=Nc2nn(-c3ccccc3)c(N)c2C(c2ccccc2)=N1,-24.6% (inactive)
14,c1ccc(N2Cc3ccccc3-n3nncc3C2)nc1,12.3% (inactive)
15,CC(c1ccccc1)(c1ccccc1)c1ccncc1,-63.6% (active)
16,O=P(OC1=CCCCC1)(c1ccccc1)c1ccccc1,-4.62% (inactive)
17,Cn1c(O)c(C(=Nc2ccc(F)cc2)c2ccccc2)c(=O)n(C)c1=O,3% (inactive)
18,Cc1ncoc1C(=O)NCC1=C(c2cccc3ccccc23)C[C@@H]2CC[C@H]1N2Cc1ccco1,-7.11% (inactive)
19,c1cncc(CNC2=NCCC2)c1,34.2% (inactive)
20,CC1=CC(=Cc2sc3ccccc3[n+]2C)C=C(C)O1,-51.7% (active)
21,CCOC(=O)[C@]12Cc3cc(OC)ccc3[C@H]1N(C(C)C)C(=O)c1ccccc12,-125% (active)
22,O=C1NCN(c2ccccc2)C12CCN(C(c1cccs1)c1nnnn1C1CCCCC1)CC2 (configuration not stated),-18.5% (inactive)
23,CC12CCC(O)CC1CCC1C2CCC2(C)C(C(=O)CC(O)C(F)(F)F)CCC12 (configuration not stated),15.6% (inactive)

row,SMILES,activity change
1,O=C(COC(=O)c1ccccc1)Nc1ccc(Cl)cc1C(=O)c1ccccc1,15.9% (inactive)
2,C[C@]12CCCCC1=CC(=O)C1C2CC[C@@]2(C)C1C[C@@H](F)[C@@H]2O (some centres not stated),0.0265% (inactive)
3,CCn1cc(CN2CCCC(C(=O)c3cccc(C(F)(F)F)c3)C2)cn1 (configuration not stated),10.1% (inactive)
4,CN1CCN(/N=C/c2c[nH]c3ccccc23)CC1,7.92% (inactive)
5,CCOc1ccc(-c2cc(C)[n+](CCN(CC)CC)c(-c3ccc(OCC)cc3)c2)cc1,-82.5% (active)
6,O=c1[nH]c2ccccc2n1C1CCN(C(c2ccccc2)c2nnnn2Cc2ccccc2)CC1 (configuration not stated),-56.7% (active)
7,CC1C2Cn3c(nc4ccccc43)C1N(C)O2 (configuration not stated),32.4% (inactive)
8,O=C(C1CC(=O)N(C2CCCC2)C1)N1CCC2(CC1)OCCO2 (configuration not stated),13.5% (inactive)
9,COc1cccc(N2C(=O)NC(=O)/C(=C\c3ccc([N+](=O)[O-])s3)C2=O)c1,-0.584% (inactive)
10,COC(=O)COc1cc(C)cc2oc(=O)c3c(c12)CCCC3,22.7% (inactive)
11,O=C(CCNS(=O)(=O)c1ccccc1)Nc1ccc(Cl)cc1C(=O)c1ccccc1,-63% (active)
12,COC(=O)C[C@H]1CC[C@H]2NC[C@@H](O)COC[C@@H]2O1,0% (inactive)
13,CCOC(=O)C1(c2ccccc2)CCN(CC(O)c2ccc(NC(C)=O)cc2)CC1 (configuration not stated),-10.2% (inactive)
14,CC(Cc1ccccc1)NC=O (configuration not stated),16% (inactive)
15,O=C(c1cc(-c2ccncc2)nc2ccccc12)N1CCC2(CC1)OCCO2,0% (inactive)
16,CCC1(C)CC(CCNCc2ccc(N(C)C)cc2)(c2ccc(F)cc2)CCO1 (configuration not stated),-72.1% (active)
17,CCOC(=O)CC(SP1(=S)OCC2(CCCCO2)C(C2CCCCO2)O1)C(=O)OCC (configuration not stated),17.2% (inactive)
18,Cn1c(C(=O)N2CCC(C(=O)N3CCC4(CC3)OCCO4)CC2)cc2sccc21,-11.3% (inactive)
19,COc1cccc(C(c2nnnn2-c2ccc3c(c2)OCCO3)N2CCC3(CC2)C(=O)NCN3c2ccccc2)c1OC (configuration not stated),-6.07% (inactive)
20,CC(=CCOc1ccc2ccc(=O)oc2c1)C1=CC(=O)C(C)(C)O1,-91.3% (active)
21,CC(CC(C#N)(c1ccccc1)c1ccccc1)N1CCCCC1 (configuration not stated),-2.29% (inactive)
22,CC(=O)NC(=O)NC(C)Cc1ccccc1 (configuration not stated),11.5% (inactive)
23,O=C1C2CCN(CC2)C1(CO)CO,-9.66% (inactive)

row,SMILES,activity change
1,Cc1ccc(OC(=O)N(C)C[C@@H]2OCc3cnnn3CCCC(=O)N([C@H](C)CO)C[C@@H]2C)cc1,37.1% (inactive)
2,COc1ccc(CCn2c(O)c(C=NCCCn3ccnc3)c(=O)[nH]c2=O)cc1OC,43.4% (inactive)
3,C[C@]12CC[C@H](O)C[C@H]1CC[C@@H]1C2CC[C@]2(C)[C@@H](C3=CC(=O)OC3)[C@@H](O)C[C@]12O (some centres not stated),-21.6% (inactive)
4,O=c1c2ccccc2nc(CBr)n1-c1ccc(Cl)cc1,-7.74% (inactive)
5,CC1CCC(N(C)C2CCN(C)CC2)CC1 (configuration not stated),0% (inactive)
6,O=C(O)C1CSC(c2cccnc2)N1 (configuration not stated),0% (inactive)
7,COc1ccc(-n2nnnc2C(c2cccc3ccccc23)N2CCC(n3c(=O)[nH]c4ccccc43)CC2)cc1 (configuration not stated),-8.75% (inactive)
8,CN1CCN(C(=S)SCC(=O)Nc2ccc(Cl)cc2C(=O)c2ccccc2)CC1,-88% (active)
9,Cc1cc(C)c2c(c1)NP(=S)(c1ccccc1)N2 (configuration not stated),-11.4% (inactive)
10,C[C@H]1CN([C@@H](C)CO)C(=O)CCCn2nncc2CO[C@H]1CN(C)C(=O)Oc1ccccc1,16.8% (inactive)
11,C[C@@]1([C@@H](NP(=O)(c2ccccc2)c2ccccc2)c2ccccc2)C[C@H]1CCO,-4.2% (inactive)
12,Cc1cccc(N2C(=O)NC(=O)/C(=C\c3cnn(-c4ccccc4)c3)C2=O)c1,-60% (active)
13,CCOP(=S)(OCC)SCOC(=O)NCC(=O)OC,0.573% (inactive)
14,COc1ccc(Br)cc1CNCCc1cccc(Cl)c1,-72.2% (active)
15,CNC(=O)N(C)c1nnc(C(C)(C)C)s1,17.7% (inactive)
16,COC(=O)C1=C(c2ccc(F)cc2OCc2ccccc2)C[C@@H]2CC[C@H]1N2C(=O)NCc1ccc(C(C)(C)C)cc1,-29.4% (inactive)
17,COCc1cc(OC(=O)N(C)C)nc(-c2ccc(C)c(Cl)c2)n1,-2.68% (inactive)
18,CC(=O)OC1C2(CC3N4C(=O)C5(CO)SSC4(CC31O)C(=O)N5C)OC(C)C(C)(C)C2=O (configuration not stated),-104% (active)
19,O=C(c1cc2nc(-c3ccccc3)cc(-c3ccccc3)n2n1)N1CCC2(CC1)OCCO2,-87.9% (active)
20,O=c1[nH]c(=S)n(C2CC2)c(O)c1/C=N/N1CCOCC1,33.5% (inactive)
21,C[N+]1(C)CCOC(O)(c2ccc(-c3ccc(C4(O)C[N+](C)(C)CCO4)cc3)cc2)C1 (configuration not stated),7.41% (inactive)
22,Cc1cc(-c2ccc(N)c(C)c2)ccc1N,-12.1% (inactive)
23,CCC1(CC(C)c2ccccc2)C(=O)NC(=O)NC1=O (configuration not stated),-0.699% (inactive)
